Data from PubChem BioAssay (NCI).
Compounds without any hit were thinned out: in the full panel of roughly 79,000, 15% have a hit. Unmarked numbers belong to inactive results. Active and inactive are the calls of the source. No stated cut-off is given here; in the data, active means growth inhibition above about 70%; inactive means the rest.

What was measured:
[1] = NCI Yeast Anticancer Drug Screen. Data for the rad50 strain (AID 155);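 further: 0% = growth of vehicle-only cultures of the same strain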; details: S. cerevisiae rad50 strain growth inhibition; at 50.0 µM; active compounds read high
Summary of the method: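 Compounds were tested on a yeast strain with an engineered DNA damage repair alteration; the reported value is growth inhibition normalised to vehicle treatment.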

[2] = NCI Yeast Anticancer Drug Screen. Data for the mec2-1 strain (AID 157); details: S. cerevisiae mec2-1 strain, at 50.0 µM, active compounds read high
Summary of the method: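 Compounds were applied to mec2-1 yeast cells. Their growth was then compared with that of vehicle-treated cultures to give growth inhibition.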

[3] = NCI Yeast Anticancer Drug Screen. Data for the sgs1 mgt1 strain (AID 161);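 further: 0% = growth of cultures given vehicle only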; details: S. cerevisiae sgs1 mgt1 strain, at 50.0 µM, active compounds read high
Summary of the method: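 Yeast cells carrying a defined DNA-repair defect were exposed to test compounds. Growth inhibition was measured relative to vehicle-treated controls.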

[4] = NCI Yeast Anticancer Drug Screen. Data for the cln2 rad14 strain (AID 165);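 further: 0% = growth equal to vehicle treated cultures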; details: S. cerevisiae cln2 rad14 strain, at 50.0 µM, active compounds read high
Summary of the method: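 Strain: cln2 rad14 yeast, altered in cell cycle control and DNA damage repair. Read-out: growth inhibition vs vehicle.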

[5] = NCI Yeast Anticancer Drug Screen. Data for the bub3 strain (AID 167); details: S. cerevisiae bub3 mutant strain, at 50.0 µM, active compounds read high
Summary of the method: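 Growth of a checkpoint-deficient yeast mutant is measured after compound exposure. Values represent inhibition relative to vehicle.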

[6] = NCI Yeast Anticancer Drug Screen. Data for the mlh1 rad18 strain (AID 175); details: S. cerevisiae mlh1 rad18 strain growth inhibition; at 50.0 µM; active compounds read high
Summary of the method: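 A repair-deficient yeast strain is exposed to test compound, and growth is scored relative to vehicle-treated controls.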

Row | Compound | growth inhibition [1] | growth inhibition [2] | growth inhibition [3] | growth inhibition [4] | growth inhibition [5] | growth inhibition [6]
1 | FC(F)(F)c1cccc(NC2=NCCS2)c1 | -22.2% | -46.1% | 0% | -5.6% | 17.9% | -42.8%
2 | CCCCNC(=O)C(Cl)Cl | 20.2% | 5.4% | 8.65% | 2.4% | -14.8% | 13.9%
3 | O=[N+]([O-])c1ccccc1CBr | 52.8% | 34.5% | 57% | 34.9% | 33.5% | 42%
4 | COC(=O)/C=C/c1ccc(Cl)cc1 | -7% | -1.8% | 0.5% | -36.5% | -10.2% | -7.4%
5 | [Se]=[Mo]=[Se] | -10.2% | -8.3% | -29.9% | -18% | -7.05% | -33.9%
6 | CCC[CH2][Sn]([Cl])([Cl])[CH2]CCC.c1ccncc1 | 95.5% (active) | 97.5% (active) | 98.2% (active) | 98.3% (active) | 98.2% (active) | 98% (active)
7 | OCC(S)CS (configuration not stated) | 17.4% | -26.4% | 12.6% | 2.9% | 9.55% | -13.4%
8 | O=C/C=C/c1ccccc1.[Fe+2].[c-]1[c-][c-][cH-][c-]1.[c-]1[c-][c-][cH-][c-]1 | 4.65% | -48.2% | 1.65% | 7.85% | 11.4% | 0.4%
9 | CCCCOP(=S)(OCCCC)Oc1ccc(Cl)cc1Cl | -4.95% | -41.4% | -0.55% | -0.25% | 17.5% | -1.95%
10 | N.N.N.N.O=C([O-])C(Cl)Cl.O=C([O-])C(Cl)Cl.[Co+3].[O-][Cl+3]([O-])([O-])[O-] | -10.1% | -13.2% | -23.1% | -15.2% | -6.1% | -13.6%
11 | NC(c1ccccc1)P(=O)(O)O (configuration not stated) | -12.7% | -20.4% | -29.9% | 5.85% | -8.75% | -33.3%
12 | O=CC1(c2ccccc2)CCNCC1 | -0.95% | 3.85% | 15.5% | 6.35% | 0.85% | 8.85%
13 | COc1ccc([As]=O)cc1N (configuration not stated) | 4.8% | 18.1% | 8.75% | 7.25% | -7.45% | -10.5%
14 | CCC[As](=O)(O)c1ccc(Cl)cc1 | 88.5% (active) | 99.5% (active) | 99.2% (active) | 73.5% (active) | 94.7% (active) | 99.2% (active)
15 | O=C1C(NCC(O)CO)=C(N2CC2)C(=O)C(NCC(O)CO)=C1N1CC1 (configuration not stated) | -0.05% | 7% | 1.15% | 4.55% | 8.8% | 25.6%
16 | O=C(Nc1cccc(Cl)c1)Oc1ccc(S(=O)(=O)F)cc1Cl | 92.3% (active) | 94.7% (active) | 95.7% (active) | 91.2% (active) | 90.9% (active) | 94.8% (active)
17 | O[C@H](c1ccccc1)[C@@H](c1ccccc1)N1CCCCC1 | -9.85% | -11.9% | -3.65% | -28% | 41.9% | -11.6%
18 | Cc1ccc2c(c1)C(=S)N1CSCC1c1nncn1-2 (configuration not stated) | 30.6% | 30% | 28.9% | 20.9% | 13.4% | 35.8%
19 | COC(=O)CCc1ccc(NP(=O)(Oc2ccccc2)N(CCCl)CCCl)cc1 (configuration not stated) | 13.3% | 20.2% | 23.4% | 35.8% | 12.2% | -8.55%

Row | Compound | growth inhibition [1] | growth inhibition [2] | growth inhibition [3] | growth inhibition [4] | growth inhibition [5] | growth inhibition [6]
20 | COc1cc(/C=C(\C)[N+](=O)[O-])cc(OC)c1 | 18.9% | 16.1% | 34% | 58.2% | 64.7% | 86.3% (active)
21 | NC1=Nc2ccccc2Sc2ccccc21 | -19.2% | -38.8% | -44.5% | 2.5% | -23.5% | -33.8%
22 | CC(C)(C)N.[O]=[Cr](=[O])([OH])[OH] | 20.9% | 7.45% | 29.1% | -2.25% | 21.7% | 21%
23 | [C-]#[O+].[C-]#[O+].[C-]#[O+].[Cr].c1ccc([PH+](CC[As](c2ccccc2)c2ccccc2)CC[As](c2ccccc2)c2ccccc2)cc1 | 5.45% | -7.65% | 27.7% | 2.6% | 11.1% | 38.9%
24 | Cc1cc(F)ccc1[As](=O)(O)O | -0.55% | -1.95% | -3.25% | -17.9% | 5% | 3.25%
25 | C1CC[N+]2=C(C1)OCCC2 | 12.1% | -2.15% | 6.75% | -17.2% | -1.9% | 4.25%
26 | COc1cc(/C=N/NC(=O)CN(C)C)cc(OC)c1N(CCCl)CCCl | 8.85% | 10.4% | -15.7% | 17.9% | -2.25% | 5.2%
27 | CCCCOP(=O)(OCCCC)Oc1ccc2ccccc2c1 | 93.1% (active) | 93.2% (active) | 95.4% (active) | 92.8% (active) | 95.1% (active) | 95.4% (active)
28 | COP(=O)(OC)C(O)C(Br)(Br)Br (configuration not stated) | 28.6% | 23.1% | 45.2% | 34.8% | 11.7% | 23.8%
29 | CCCOC(C(=O)OC1CCC2CCC1N2C)(c1ccccc1)c1ccccc1 (configuration not stated) | 5.4% | -0.5% | 17.8% | 13.8% | 28.8% | 32.9%
30 | CC(=O)OC1CCC2(C)C(CCC3C2CCC2(C)C3CC(CC(=O)O)C2OC(C)=O)C1 (configuration not stated) | 16.5% | 18.8% | 7.3% | -0.5% | 3.3% | 24%
31 | Nc1ccc([N+](=O)[O-])cc1 | -11.2% | 2.8% | -14.9% | -6.55% | -14.7% | -1%
32 | COc1cc2c3c(c1OC)Oc1ccc(cc1)CC1c4c(cc(OC)c(OC)c4Oc4ccc(cc4)CC3N(C)CC2)CCN1C (configuration not stated) | 2.75% | 11.9% | -11.3% | -8% | -13.6% | -3.65%
33 | COC(=O)CP(=O)(OC)OCC(F)(F)F (configuration not stated) | -32.8% | -14.4% | -23.5% | -6% | -33.6% | -25.3%
34 | CCCC(NC(=O)CCl)C(=O)O (configuration not stated) | -13.1% | -18.1% | -11.4% | -73.8% | 0.65% | -8.25%
35 | NC(Cc1ccc(O)c(F)c1)C(=O)O (configuration not stated) | -37.1% | -40.4% | -41.2% | -2.75% | -51.9% | -14.3%
36 | C[Si](C)(C)CN(N=O)C(N)=O | 1.55% | 3.4% | -3.45% | -25.2% | 3.95% | 9.45%
37 | CC(=O)Cc1ccc(C)cc1 | -40.4% | -41.8% | -29.5% | 7.3% | -44.5% | -20.3%
